The text below walks through data of PubChem BioAssay (NCATS).

The nature of experiment [1]: qHTS profiling for inhibitors of Plasmodium falciparum proliferation (AID 504749). Also: nearly all actives have a fitted effect of over 60% in size.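 As to activity, negative = inhibition: 0% = DMSO vehicle and full inhibition = artemisinin control.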 As to conditions: P. falciparum in erythrocytes, SYBR Green DNA, 72 h. In outline: (§1)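 Readout was DNA-dye fluorescence from lysed cultures, ex 485/em 535 nm. Parasitized red cells had grown 72 h with compound; data scaled between 0.29 uM artemisinin and DMSO wells and corrected using vehicle-only plates.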
On the technique in general: qHTS replaces the single test concentration by a dilution series.

Another experiment deals with 3D7. The description is as above. The note with it: P. falciparum in erythrocytes, SYBR Green DNA, 72 h; series mostly up to 28.7 µM. Summed up: as §1
The next experiment relates to 7G8. Described as above. As to conditions: P. falciparum in erythrocytes, SYBR Green DNA, 72 h; series mostly up to 28.7 µM. Summed up: as §1
Another experiment deals with AA1029. The description is as above. As to conditions: P. falciparum in erythrocytes, SYBR Green DNA, 72 h; series mostly up to 28.7 µM. Summed up: as §1
The test system of the next experiment is AS120. The experiment is described as above. As to conditions: P. falciparum in erythrocytes, SYBR Green DNA, 72 h; series mostly up to 28.7 µM. Summed up:
as §1

The subject of another experiment is ATS189. Described as above. As to conditions: P. falciparum in erythrocytes, SYBR Green DNA, 72 h; series mostly up to 28.7 µM. In outline:
as §1

The mark [2] stands for this setting: at 28.7 µM (top of the series), parasite line A.
Where [3] appears, read: at 28.7 µM (top of the series), parasite line B.
[4] abbreviates: at 12.8 µM (top of the series), parasite line A.
Setting [5] is: at 12.8 µM (top of the series), parasite line B.

Results filed as inconclusive are left out. Values without a mark were called inactive. The source made the active and inactive calls. Calls follow the shape of the dose curve; as a rule, active = well fitted inhibition curve with a large enough effect; inconclusive = small, poorly fitted or top-dose-only effect; inactive = flat fitted curve, though single readings scatter.
Potency is read from the fitted curve at half-maximal effect.

As for `CNC(=O)NC(O)C(Cl)(Cl)Cl` (stereo not given), the activity, negative = inhibition in experiment [1] (setting [2]) was 0.151%; in experiment [1] (setting [3]) it was 3.59%. For the same compound, the Potency entry in the experiment on 3D7, in the experiment on 7G8, in the experiment on AA1029, in the experiment on AS120 and in the experiment with ATS189 was “inactive” throughout.
With `c1ccc2nc(N3CCNCC3)ccc2c1`, the activity, negative = inhibition in experiment [1] (setting [2]) was 16.1%; in experiment [1] (setting [3]), 9.33%. Further, the Potency result in the experiment with 3D7, in the experiment with 7G8, in the experiment on AA1029, in the experiment on AS120 and with ATS189 was “inactive” each time.
`C[C@H]1C(=O)O[C@@H]2CCN3CC=C(COC(=O)[C@](C)(O)[C@]1(C)O)[C@H]23`: the activity, negative = inhibition in experiment [1] (setting [2]) was -7.4%; in experiment [1] (setting [3]), -1.5%. The Potency entry in the experiment on 3D7, with 7G8, in the experiment on AA1029, with AS120 and in the experiment on ATS189 was “inactive” in each case.
With `O=C(CCCN1CCC(n2c(=O)[nH]c3ccccc32)CC1)c1ccc(F)cc1`, the Potency in experiment [1] (parasite line A) was 3.16 µM (active); in experiment [1] (parasite line B), 3.16 µM (active); with 3D7, 1 µM (active); in the experiment with 7G8, 0.158 µM (active); in the experiment with AA1029, 3.55 µM (active); in the experiment with AS120, 2.24 µM (active). Besides, the Potency in the experiment on ATS189 was 1.58 µM (active).
As for `CNC(=O)Oc1cccc2ccccc12`, the activity, negative = inhibition is -7.78% in experiment [1] (setting [2]) and -8.17% in experiment [1] (setting [3]). Also, the Potency result in the experiment with 3D7, with AA1029, with AS120 and with ATS189 was “inactive” each time.
On to `CCC1(CC)C(=O)NC(=O)NC1=O`, for which the values for the activity, negative = inhibition in experiment [1] (setting [2]) and in experiment [1] (setting [3]) were -0.0726% and 11.2%, respectively. The Potency entry in the experiment with 3D7, with AA1029, in the experiment with AS120 and in the experiment with ATS189 was “inactive” each time.
As for `COP(=S)(OC)Oc1ccc(Sc2ccc(OP(=S)(OC)OC)cc2)cc1`, the activity, negative = inhibition in experiment [1] (setting [2]) was 7.58%; in experiment [1] (setting [3]), 4.24%. Also, the Potency result in the experiment on 3D7, with 7G8, in the experiment with AA1029, in the experiment on AS120 and in the experiment with ATS189 was “inactive” in each case.
Regarding `CC(C)(C)OC(=O)c1ncn2c1[C@@H]1CCCN1C(=O)c1c(Br)cccc1-2`, the figures for the activity, negative = inhibition in experiment [1] (setting [2]) and in experiment [1] (setting [3]) were 0.318% and 11.2%, respectively. Further, the Potency result in the experiment on 3D7, with AA1029, in the experiment with AS120 and with ATS189 was “inactive” in each case.
Regarding `C[N+]1(CCC(C(N)=O)(c2ccccc2)c2ccccc2)CCCCC1`, the activity, negative = inhibition in experiment [1] (setting [2]) is -14.5%; in experiment [1] (setting [3]), -9.8%. The Potency entry in the experiment with 3D7, with 7G8, with AA1029, in the experiment on AS120 and in the experiment on ATS189 was “inactive” each time.
For the compound `Cc1ncc2n1-c1ccc(Cl)cc1C(c1ccccc1F)=NC2`, the activity, negative = inhibition in experiment [1] (setting [2]) was 7.97%; in experiment [1] (setting [3]), -15.6%. The Potency entry with 3D7, with 7G8, in the experiment with AA1029, with AS120 and with ATS189 was “inactive” each time.
Consider `OC(c1ccccc1)(c1ccccc1)C1CCNCC1`, for which the activity, negative = inhibition in experiment [1] (setting [4]) was 1.93%; in experiment [1] (setting [5]) it was 13.2%. Further, the Potency entry with 3D7, in the experiment on AA1029, in the experiment with AS120 and in the experiment with ATS189 was “inactive” each time.
On to `CN1C(=O)CN=C(c2ccccc2)c2cc([N+](=O)[O-])ccc21`, for which the figures for the activity, negative = inhibition in experiment [1] (setting [2]) and in experiment [1] (setting [3]) were 1.56% and -3.67%, respectively. The Potency result with 3D7, with 7G8, in the experiment on AA1029, in the experiment with AS120 and with ATS189 was “inactive” each time.
Turning to `C=CCOC(Cn1ccnc1)c1ccc(Cl)cc1Cl` (stereo not given), the Potency was 10 µM (active) in experiment [1] (parasite line B); 11.2 µM (active) in the experiment with 3D7; 2 µM (active) in the experiment on 7G8; 8.91 µM (active) in the experiment with AA1029; 5.01 µM (active) in the experiment with AS120; 10 µM (active) with ATS189.
With `Nc1ccc(N)cc1`, the Potency in the experiment with 3D7 was 8.91 µM (active).
For `OC(O)C(Cl)(Cl)Cl`, the activity, negative = inhibition in experiment [1] (setting [2]) was 9.58%; in experiment [1] (setting [3]), 19.3%. Moreover, the Potency result in the experiment on 3D7, in the experiment with AA1029, in the experiment with AS120 and in the experiment with ATS189 was “inactive” in each case.
Take `CCC(=O)O[C@H]1CC[C@H]2[C@@H]3CCC4=CC(=O)CC[C@]4(C)[C@H]3CC[C@]12C`: the activity, negative = inhibition is 4.77% in experiment [1] (setting [4]) and 12.2% in experiment [1] (setting [5]). For the same compound, the Potency entry in the experiment on 3D7, in the experiment with 7G8, in the experiment with AA1029, with AS120 and in the experiment with ATS189 was “inactive” each time.
